Data taken from PMC5540273 (PLoS ONE, 2017).

Tests used:
Conditions in all cases: concentration: 1 μM, replicates: in singlicate; n = 1
PAK1 = tested on: PAK1
PAK2 = tested on: PAK2
PAK3 = tested on: PAK3
PAK4 = tested on: PAK4
PAK6 = tested on: PAK6
PAK7 = tested on: PAK7
PCTK1 = tested on: T1, PCTK1
T1 construct: gene CDK16

PCTK2 = tested on: T2, PCTK2
T2 construct: gene CDK17

PCTK3 = tested on: T3, PCTK3
T3 construct: gene CDK18

PDGFRA = tested on: PDGFRA
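Also: KINOMEscan kinase panel screen.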

| Structure (SMILES) | %Inh (PAK1) | %Inh (PAK2) | %Inh (PAK3) | %Inh (PAK4) | %Inh (PAK6) | %Inh (PAK7) | %Inh (PCTK1) | %Inh (PCTK2) | %Inh (PCTK3) | %Inh (PDGFRA) |
| --- | --- | --- | --- | --- | --- | --- | --- | --- | --- | --- |
| Cc1ccc(O)cc1Nc1cc(C(F)(F)F)nc2ccc(-c3ccncc3)cc12 [GW630823] | 21% | 10% | 0% | 21% | 20% | 7% | 0% | 2% | 0% | 0% |
| CC(=O)Nc1n[nH]c2ncc(-c3ccccc3)cc12 [SB-548492] | 0% | 32% | 0% | 4% | 12% | 0% | 3% | 7% | 4% | 51% |
| CNc1nccc(-c2c(-c3ccc(F)cc3)ncn2C2CCN(C)CC2)n1 [SB-222903] | 0% | 13% | 0% | 0% | 0% | 0% | 0% | 0% | 0% | 0% |
| Cl.c1ccc(Cn2ncc3cc(Nc4ncnc5ccccc45)ccc32)cc1 [GW273749] | 5% | 0% | 0% | 0% | 15% | 6% | 0% | 0% | 23% | 0% |
| Clc1ccc(-c2cc(-c3c[nH]nc3-c3ccccn3)ccn2)cc1 [GW681251] | 3% | 0% | 2% | 39% | 1% | 0% | 0% | 0% | 12% | 0% |
| Nc1n[nH]c2nnc(-c3ccccc3)cc12 [SB-517389] | 12% | 8% | 0% | 0% | 0% | 2% | 7% | 20% | 15% | 0% |
| CSc1ccc(NC2=C(c3ccccc3Cl)C(=O)NC2=O)cc1 [SB-342411] | 0% | 0% | 14% | 29% | 8% | 15% | 29% | 31% | 67% | 0% |
| COc1ccc(Nc2nccc(N3CCC(NC(=O)Nc4ccc5c(c4)OCO5)C3)n2)cc1 (stereo not shown) [GSK1379745] | 0% | 6% | 0% | 0% | 0% | 0% | 6% | 17% | 32% | 0% |
| FC(F)(F)c1ccc(-c2cc(-c3c[nH]nc3-c3ccccn3)ccn2)cc1 [GW599550] | 11% | 28% | 32% | 0% | 0% | 0% | 0% | 11% | 25% | 11% |
| O=C(Nc1ccccc1)Nc1ccc(Oc2ccc3nccn3n2)cc1 | 0% | 8% | 0% | 0% | 0% | 0% | 0% | 2% | 0% | 83% |
| Fc1ccc(-c2ncn(CCCNCc3ccccc3)c2-c2ccncc2)cc1 | 30% | 25% | 0% | 11% | 11% | 14% | 7% | 0% | 8% | 0% |
| Fc1cccc(COc2ccc(Nc3ncnc4nn5ccccc5c34)cc2Cl)c1 [GW689066] | 15% | 15% | 8% | 15% | 0% | 0% | 0% | 0% | 0% | 0% |
| Nc1nc(-c2ccccn2)c(-c2ccnc3ccccc23)s1 [GW548057] | 0% | 0% | 0% | 0% | 1% | 26% | 0% | 18% | 16% | 1% |
| O=c1cc(N2CCOCC2)nc2n(Cc3cccc(Cl)c3)ccn12 [GSK2296823] | 6% | 10% | 0% | 0% | 0% | 53% | 5% | 0% | 17% | 0% |
| FC(F)(F)c1ccc(-c2nn3ncccc3c2-c2ccnc(Nc3cccc(C(F)(F)F)c3)n2)cc1 [GW828205] | 37% | 30% | 0% | 7% | 20% | 0% | 0% | 0% | 0% | 0% |
| COc1ccc(NC(=O)c2ccc(-c3cc(-c4nnc(C)o4)ccc3C)cc2)cc1 [GW595885] | 0% | 0% | 0% | 0% | 0% | 0% | 6% | 0% | 24% | 0% |
| Cc1ccc(C)c(NC(=O)NCCNc2ccnc(Nc3ccc(F)cc3)n2)c1 [GSK1379878] | 0% | 0% | 0% | 0% | 100% | 0% | 0% | 0% | 0% | 0% |

| Structure (SMILES) | %Inh (PAK1) | %Inh (PAK2) | %Inh (PAK3) | %Inh (PAK4) | %Inh (PAK6) | %Inh (PAK7) | %Inh (PCTK1) | %Inh (PCTK2) | %Inh (PCTK3) | %Inh (PDGFRA) |
| --- | --- | --- | --- | --- | --- | --- | --- | --- | --- | --- |
| CN1CCC(n2cnc(-c3ccc(F)cc3)c2-c2ccnc(NC3CCNCC3)n2)CC1 [SB-229482] | 0% | 14% | 13% | 8% | 11% | 10% | 0% | 0% | 10% | 11% |
| COc1ccc(Nc2nccc(N3CCC(NC(=O)c4cccc(NC(C)=O)c4)C3)n2)cc1 (stereo not shown) [GSK1379732] | 0% | 0% | 0% | 0% | 0% | 6% | 0% | 10% | 1% | 0% |
| CCc1nc(-c2cccc(N(C)S(=O)(=O)c3ccccc3)c2)c(-c2ccnc(Nc3ccc(N4CCN(C(C)=O)CC4)nc3)n2)s1 [GSK1645895] | 6% | 0% | 0% | 0% | 5% | 5% | 8% | 24% | 4% | 14% |
| C[C@@H]1CCN(C(=O)CO)C[C@@H]1N(C)c1ncnc2[nH]ccc12 | 0% | 0% | 0% | 0% | 0% | 2% | 0% | 0% | 4% | 0% |
| Cc1cccc(-c2nc(Nc3ccc4[nH]nnc4c3)c3ccccc3n2)n1 [GW867587] | 9% | 41% | 0% | 0% | 0% | 0% | 0% | 0% | 0% | 0% |
| C[C@H]1CC[C@@H](C(=O)Nc2ccccc2)CN1c1cc(-c2ccc3c(N)n[nH]c3c2)nc(N)n1 [GSK2283293] | 0% | 3% | 0% | 0% | 0% | 0% | 0% | 0% | 12% | 0% |
| FC(F)(F)c1cc(Nc2nccc(-c3c(-c4ccc(Cl)cc4)nn4ncccc34)n2)ccc1Cl [GW829351] | 0% | 17% | 0% | 0% | 0% | 0% | 0% | 0% | 0% | 0% |
| Oc1ccc2ncnc(Nc3ccc(OCc4ccccc4)cc3)c2c1 [GI262866] | 22% | 29% | 87% | 0% | 0% | 0% | 10% | 0% | 13% | 0% |
| CSc1nn2c(=O)cc(N3CCOCC3)nc2n1Cc1cccc(Cl)c1Cl [GSK2347225] | 13% | 13% | 15% | 0% | 0% | 26% | 15% | 0% | 0% | 0% |
| COC(=O)c1c(-c2ccccc2)c2cc(Cl)ccc2c(=O)n1Cc1ccc(S(C)(=O)=O)cc1 | 6% | 0% | 0% | 0% | 0% | 0% | 28% | 3% | 0% | 15% |
| CCCc1ccc(S(=O)(=O)NC2CCN(c3ccnc(Nc4ccc(OC)cc4)n3)C2)cc1 (stereo not shown) [GSK1379737] | 11% | 9% | 100% | 0% | 0% | 0% | 0% | 0% | 0% | 0% |
| Fc1ccc(Nc2nccc(-c3c(-c4ccc(Cl)cc4)nn4ncccc34)n2)cc1F [GW829058] | 21% | 24% | 15% | 27% | 34% | 14% | 23% | 0% | 13% | 19% |
| COC(=O)c1cccc(NC(=O)NCCNc2ccnc(Nc3ccc(F)cc3)n2)c1 [GSK1379883] | 0% | 0% | 0% | 0% | 0% | 0% | 0% | 0% | 0% | 0% |
| Cl.Cn1ccc(-c2cccc(Nc3ccnc4cc(-c5nccs5)ccc34)c2)n1 [GW525701] | 0% | 0% | 18% | 0% | 0% | 100% | 0% | 0% | 30% | 0% |
| CN1c2ccc(-c3ccc(C(=O)NCCO)cc3)cc2-c2[nH]ncc2S1(=O)=O | 12% | 32% | 20% | 35% | 7% | 16% | 0% | 28% | 0% | 35% |
| Nc1nc(-c2cccnc2)c(-c2ccnc3ccccc23)s1 [GW684083] | 0% | 4% | 20% | 0% | 0% | 0% | 0% | 0% | 11% | 0% |
| Cc1ccc(NC(=O)c2cccc(C#N)c2)cc1-c1ccc(C(=O)Nc2ccncc2)cc1 [GSK1398463] | 16% | 21% | 0% | 0% | 0% | 1% | 2% | 0% | 18% | 86% |
